“And” between values parts separate entries of the source, which are not always exact repeats. Equal entries are not always repeated. The whole screen tested about 410,000 compounds, of which about 7,200 (1.8%) were called active. About 7% were inconclusive and are not listed. Calls follow the shape of the dose curve; as a rule, active = well fitted activation curve with a large enough effect; inconclusive = small, poorly fitted or top-dose-only effect, or another doubt; inactive = no such curve, though single readings can be large or run the other way. The list comes from a sample in which actives are over-represented; it also holds similar structures and randomly drawn compounds. A structure can be active in one record and inactive in another.

We go through 48 compounds from PubChem BioAssay AID652104 (National Center for Advancing Translational Sciences (NCATS), 2013).
Potency is read from the fitted curve at half-maximal effect.

A short description of this assay: qHTS of TDP-43 Inhibitors. Also: nearly all actives have a fitted effect of over 50% in size. As to growth rescue (activation): % of control where 0% means no effect. The conditions noted are these: TDP-43 expressing yeast growth rescue, BacTiter-Glo, 24 h; series mostly up to 46.1 µM; growth rescue (activation): at the top concentration. Put shortly:
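Luminescence from BacTiter-Glo reports growth of TDP-43-expressing yeast after 24 hr at 30 deg C with compound. Cells were raffinose-pregrown to mid-log, then seeded in galactose medium at OD600=0.02.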
Background: In qHTS, concentration-response curves come from the screen itself.
On to `CCOC(=O)c1scc(-c2ccc(C)cc2)c1S(=O)(=O)Nc1cc(C)ccc1C`, for which the “growth rescue (activation)” value is 4.09% (inactive).
With `CC1Cc2ccccc2N1C(=O)Cn1cnc2ccccc2c1=O` (stereo not drawn), the “growth rescue (activation)” value is -3.07% (inactive).
For `O=C(Nc1cccc(NC(=O)c2ccco2)c1)c1cnccn1`, the Potency was 12.6 µM (active).
For `Cc1ccc(Cl)cc1N(C)C(=O)C1CCCN(c2ncnc3onc(-c4ccc(F)cc4)c23)C1` (stereo not drawn), the Potency was 35.5 µM (active).
Take `Cc1ccc(NC(=O)C(=O)NCC(c2cccnc2)N2CCOCC2)cc1` (stereo not drawn): the “growth rescue (activation)” value is 20.9% (inactive).
Regarding `COc1ccc(S(=O)(=O)c2c(Nc3ccc(C)cc3)sc(C(=O)c3ccc(C)cc3)c2N)cc1`, the “growth rescue (activation)” value was 12.2% (inactive).
Regarding `CCC1CCCCN1C(=S)NC(=O)c1ccco1` (stereo not drawn), the “growth rescue (activation)” value is 11.5% (inactive).
Consider `CCn1c2ccccc2c2cc(CC(N)=O)ccc21`, for which the “growth rescue (activation)” value is 7.64% (inactive).
Take `Cc1nc2sc(C(=O)c3ccccc3)c(N)c2c2c1CCCC2`: the Potency was 22.4 µM (active).
As for `Cc1csc(NC(=O)CSc2nnc(-c3cccnc3)o2)n1`, the “growth rescue (activation)” value is -8.58% (inactive).
For the compound `CCOC(=O)c1cc2c(=O)n3ccccc3nc2n(CC2CCCO2)c1=NC(=O)c1ccccc1Br` (stereo not drawn), the “growth rescue (activation)” value was 20.8% (inactive).
On to `COc1ccccc1CCC(=O)NNC(=O)c1ccncc1`, for which the “growth rescue (activation)” value is -23.5% (inactive).
In the case of `Cc1nc2nc3c(cn2n1)C(=O)CC(c1ccccc1)C3` (stereo not drawn), the “growth rescue (activation)” value was 13.9% (inactive).
For the compound `Cc1ccc(Cn2c(=O)n(CCCC(=O)NCc3ccccc3Cl)c(=O)c3ccccc32)cc1`, the “growth rescue (activation)” value was -11.2% (inactive).
Regarding `Cn1cc(S(=O)(=O)Nc2ccc(Cl)cc2Cl)c(=O)n(C)c1=O`, the “growth rescue (activation)” value is -9.05% (inactive).
`Cc1ccc(-c2ccc(CN3C(C(C)C)C(=O)N(Cc4cn(CCC5OCCCO5)nn4)CCS3(=O)=O)cc2)cc1` (stereo not drawn): the Potency is 35.5 µM (active).
For the compound `COc1ccccc1-n1c(-c2ccc(C)cc2)cn2c3c(=O)n(C)c(=O)n(C)c3nc12`, the “growth rescue (activation)” value is 15.8% (inactive).
The same measure, in the same setting: the same measure for `O=C(O)Cn1c(Cc2ccccc2)nc2ccccc21`: 3.72% (inactive); for `Cn1c(=O)c2c(nc(SCC(=O)Nc3ccc(F)cc3)n2Cc2ccc(Cl)cc2)n(C)c1=O`: 12.5% (inactive).
Consider `Cc1ccn2c(Nc3ccc4c(c3)OCCO4)c(-c3ccc(C)s3)nc2c1`, for which the “growth rescue (activation)” value was -8.94% (inactive).
With `c1ccc(Cc2c(-c3ccco3)nc3c4ccccc4ccn23)cc1`, the Potency was 35.5 µM (active).
For `Cc1cccc(CNS(=O)(=O)c2ccc(-c3cnc(C4CC4)o3)cc2)c1`, the Potency entry is “inactive and 12.6 µM (active)”.
Consider `Cc1nc2ccc(C(=O)N3CCN(c4ccccc4)CC3)cc2s1`, for which the Potency was 14.1 µM (active).
Take `Cc1cc(C)cc(OCC(=O)Nc2nc(-c3ccc(F)cc3)ns2)c1`: the “growth rescue (activation)” value was 6.88% (inactive).
On to `COc1ccccc1CNC(=O)c1cc(-c2cc(Cl)ccc2C)n[nH]1`, for which the “growth rescue (activation)” value is 23.4% (inactive).
`O=C(NCCc1ccc(Cl)cc1)c1ccc2nc(CCc3ccccc3)oc2c1`: the “growth rescue (activation)” value is 11.6% (inactive).
As for `CC(=O)Nc1cccc(-c2ccnc3c2CC(C)(C(=O)NCc2ccccc2)O3)c1` (stereo not drawn), the “growth rescue (activation)” value was 18.4% (inactive).
Still for that read-out and setting: next, `O=C(NC1CC(=O)N(c2ccc(F)cc2)C1)c1ccc(S(=O)(=O)N2CCCC2)cc1` (stereo not drawn): 24.6% (inactive); `O=C(NC1Cc2ccccc2C1)c1cc(COc2cccc(C(F)(F)F)c2)on1`: 15.8% (inactive); `O=c1cnnc(Nc2ccccc2)[nH]1`: -16.7% (inactive).
Take `Cn1nnnc1SCCCNCc1cccc(OCc2ccc(Cl)cc2)c1`: the “growth rescue (activation)” value is 5.55% (inactive).
In the case of `CCCOc1ccccc1C1CC(=O)Nc2cc3c(cc21)OCO3` (stereo not drawn), the Potency was 20 µM (active).
For `COc1cccc(-c2nnc(SCC(=O)N3CCC(C)CC3)o2)c1`, the “growth rescue (activation)” value is 42.2% (inactive).
As for `CCc1ccccc1NC(=O)CSc1nnc(-c2ccccc2)c(-c2ccccc2)n1`, the “growth rescue (activation)” value was 11.4% (inactive).
For the compound `Cc1ccc(CN2CCC(CNC(=O)c3cnn(-c4ccccc4Cl)c3C3CCN(C(=O)OC(C)(C)C)CC3)CC2)cc1`, the “growth rescue (activation)” value is 0% (inactive).
The same measure, in the same setting: next, `COc1ccc(-c2nc(SCC(=O)N3CCCCC3C)n[nH]2)cc1` (stereo not drawn): 8.34% (inactive); `COC(=O)c1ccc(CSc2nncn2N)cc1`: -10.7% (inactive).
Consider `CCOc1ccc(N(Cc2ccccc2)C(=O)c2nc(SCC)ncc2Cl)cc1`, for which the “growth rescue (activation)” value was -20.1% (inactive).
For `CCOc1ccc(NC(=O)c2ccc(CSc3nnnn3C)cc2)cc1`, the “growth rescue (activation)” value was -9.01% (inactive).
On the same count and under the same terms, the same measure for `O=C(NCCCc1ccccc1)c1ccc2c(c1)sc1nc(-c3ccc(F)cc3)cn12`: 1.87% (inactive); for `O=C(CSc1nccn1Cc1ccc(Cl)cc1)NCc1ccccc1`: 9.99% [at 9.22 µM] (inactive).
With `O=C(Nc1ccc2oc(-c3ccc(O)c(Br)c3)nc2c1)c1cc2ccccc2o1`, the “growth rescue (activation)” value was -9.23% (inactive).
Consider `COc1cc2nc(NCC(C)c3ccccc3)n3nc(-c4ccccc4)nc3c2cc1OC` (stereo not drawn), for which the “growth rescue (activation)” value was -5.52% (inactive).
Take `COc1ccc(C2c3c(oc4ccccc4c3=O)C(=O)N2Cc2ccc3c(c2)OCO3)cc1` (stereo not drawn): the “growth rescue (activation)” value is -8.02% (inactive).
For `CCOc1ccc(CCNC(=O)Cn2nc(CC)n3c(cc4sc(CC)cc43)c2=O)cc1OCC`, the “growth rescue (activation)” value is 10.3% (inactive).
Regarding `Cn1c(=O)sc2cc(NS(=O)(=O)c3ccc(C(C)(C)C)cc3)ccc21`, the “growth rescue (activation)” value is 15.4% (inactive).
The same measure, in the same setting: the same measure for `CCCCC12CN3CC(C)(CN(C1)C3c1ccc(O)c(OC)c1)C2=O` (stereo not drawn): 9.06% (inactive).
As to `COc1ccc(CNc2nc(-c3ccc(Cl)cc3)nn2S(=O)(=O)c2ccc(C)cc2)cc1`, the “growth rescue (activation)” value is 20.8% (inactive).
